The results in this text go back to PubChem BioAssay (EPA / NIEHS).

Inconclusive results are not listed. Calls of active or inactive are those of the source. How the source made its calls, unless noted: active means hit-call score of the fitted dose curve at least 0.9, where 1 is the maximum; inactive means score below 0.9.

A word on the AC50: it is the concentration giving half of the maximal activity seen.

Experiment [1] is described as follows: ACEA_ER_80hr: ACEA Biosciences xCELLigence Real-Time Cell Analysis on Estrogen Receptor Agonism for Proliferation (AID 2282667; active means hit-call score of the fitted dose curve at least 0.9, where 1 is the maximum). The settings on record: T47D proliferation, impedance (xCELLigence), 80 h. The gist of the method:
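Real-time impedance growth kinetics of human T-47D breast cells read 80 h after dosing, gain-of-signal fitted relative to DMSO. Compounds: 1:4 serial series, top final concentration 100 uM, n = 2.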

Experiment [2] is described as follows: APR_HepG2_CellCycleArrest_24hr: Apredica 24-hour HepG2 Assay for Cell Cycle Arrest (AID 2282905).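 Further: cell cycle arrest scored as ratio of 2N to 4N nuclear DNA content.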 The settings on record: imaging, actives raise or lower the signal. The method, boiled down: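 Readout: Hoechst 33342 nuclear DNA content by high-content fluorescent imaging, six images/well, 20x. Human HepG2 liver cells, 24 hr compound exposure, 0.39–200 uM, final DMSO 0.5% v/v. Gain or loss fitted relative to DMSO baseline.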

Experiment [3] in a line: APR_HepG2_NuclearSize_24hr: Apredica 24-hour HepG2 Assay for Nuclear Size (AID 2282907). The settings on record: high-content imaging, actives raise or lower the signal. The gist of the method: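 Read-out: nuclear diameter from Hoechst 33342 (2 ug/mL) imaging of fixed HepG2 cells, 20x, six fields/well. Compounds ran at 0.39–200 uM for 24 hr, 0.5% DMSO final. Gain or loss was fitted bidirectionally relative to the DMSO baseline.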

Experiment [4] can be described thus: APR_HepG2_CellLoss_24hr: Apredica 24-hour HepG2 Assay for Cell Loss (AID 2282908).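 On AC50: fit in both directions so a hit may be cell loss or gain.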 The settings on record: high-content imaging. The method, boiled down: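 Read-out: Hoechst 33342-stained nuclei counted by automated fluorescence imaging after formaldehyde fixation and Triton permeabilization. Ten concentrations, 0.39 to 200 uM, duplicate wells, 0.5% DMSO final. Gain or loss of signal fitted relative to DMSO baseline.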

Experiment [5] is described as follows: APR_HepG2_MitoMembPot_24hr: Apredica 24-hour HepG2 Assay for Mitochondrial Membrane Potential (AID 2282911). The settings on record: imaging, actives raise or lower the signal. The method, boiled down: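 Mitochondrial membrane potential imaged via MitoTracker Red CMXRos (250 nM, 30 min pre-fixation) in fixed HepG2 cells with Hoechst nuclear identification. Ten concentrations 0.39–200 uM, 24 h treatment, 0.5% DMSO; CCCP as positive control.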

Experiment [6] in a line: APR_HepG2_MitoMass_24hr: Apredica 24-hour HepG2 Assay for Mitochondrial Mass (AID 2282912). The settings on record: high-content imaging, actives raise or lower the signal. The gist of the method: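 HepG2, 24 hr dosing, 10 concentrations 0.39–200 uM in duplicate, DMSO 0.5% final. MitoTracker Red CMXRos 250 nM, 30 min pre-fix; 3.7% formaldehyde fix. Imaging-based fluorescence intensity; gain/loss fit vs DMSO baseline.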

Experiment [7] is described as follows: APR_HepG2_p53Act_24hr: Apredica 24-hour HepG2 Assay for p53 Activation (AID 2282913).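 Further: p53 protein immunofluorescence averaged per cell in HepG2 with Hoechst nuclei.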 The settings on record: high-content imaging, actives raise or lower the signal. The gist of the method:
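Fluorescence imaging of formaldehyde-fixed HepG2 cells labelled for p53 and with Hoechst, 24 h after dosing (0.39–200 uM, duplicate wells, 0.5% v/v DMSO). Signal fitted in both directions relative to DMSO.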

Experiment [8] can be described thus: APR_HepG2_CellLoss_72hr: Apredica 72-hour HepG2 Assay for Cell Loss (AID 2282915). The settings on record: high-content imaging. The gist of the method:
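Cell number comes from Hoechst 33342-labelled nuclei, imaged at 20x after 3.7% formaldehyde fixation. Dosing was 0.39–200 uM, ten concentrations in duplicate, 0.5% DMSO final, for 72 h. Bidirectional fit relative to DMSO baseline.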

The nature of experiment [9]: APR_HepG2_P-H2AX_72hr: Apredica 72-hour HepG2 Assay for H2AX Phosphorylation (AID 2282916).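 Further: phospho-histone H2A.x immunostain intensity per cell marking DNA damage.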 The settings on record: imaging, actives raise or lower the signal. The gist of the method: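 Readout: phospho-H2A.x immunofluorescence (FITC secondary) plus Hoechst nuclear stain, high-content imaging at 20x, six fields/well. HepG2, 72 hr compound exposure, 0.39–200 uM, final DMSO 0.5% v/v. Gain or loss fitted relative to DMSO baseline.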

Experiment [10] can be described thus: APR_HepG2_MitoticArrest_72hr: Apredica 72-hour HepG2 Assay for Mitotic Arrest (AID 2282918). The settings on record: high-content imaging, actives raise or lower the signal. The gist of the method:
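High-content imaging of fixed human HepG2 cells after 72 h compound exposure (0.39–200 uM, duplicates, 0.5% DMSO); mitotic arrest scored from phospho-histone H3 and nuclear Hoechst staining relative to DMSO.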

The nature of experiment [11]: APR_HepG2_P-H2AX_24hr: Apredica 24-hour HepG2 Assay for H2AX Phosphorylation (AID 2282920). The settings on record: high-content imaging, actives raise or lower the signal. The gist of the method:
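High-content imaging of phospho-histone H2A.x immunofluorescence, nuclei counterstained with Hoechst 33342, in fixed HepG2 cells. Compounds ran 0.39–200 uM in duplicate for 24 h, final DMSO 0.5%. Signal change fitted both directions against DMSO.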

Experiment [12] can be described thus: APR_HepG2_StressKinase_72hr: Apredica 72-hour HepG2 Assay for Stress Kinase (AID 2282921). The settings on record: HepG2 stress kinase (phospho-c-Jun) imaging, actives raise or lower the signal. The gist of the method: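 Phospho-c-Jun immunofluorescence measured by high-content imaging at 20x, six fields per well; bidirectional curve fitting against DMSO as baseline. Dosing: 0.39–200 uM, 72 h, 0.5% DMSO final.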

Experiment [13] is described as follows: APR_HepG2_StressKinase_24hr: Apredica 24-hour HepG2 Assay for Stress Kinase (AID 2282922). The settings on record: HepG2 stress kinase (phospho-c-Jun) imaging, actives raise or lower the signal. The gist of the method: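 High-content imaging of phospho-c-Jun immunofluorescence in fixed, permeabilized HepG2 cells after 24 h dosing. Ten concentrations, 0.39 to 200 uM, run in duplicate at 0.5% v/v DMSO; gain or loss of signal versus DMSO.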

A short description of experiment [14]: APR_HepG2_p53Act_72hr: Apredica 72-hour HepG2 Assay for p53 Activation (AID 2282923).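 Further: average cellular p53 protein immunofluorescence intensity in HepG2 cells.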 The settings on record: high-content imaging, actives raise or lower the signal. The method, boiled down:
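Readout: p53 immunofluorescence quantified by automated high-content imaging at 20x, six fields per well, nuclei located via Hoechst. Dosing ran 72 hr over ten concentrations from 0.39 to 200 uM; bidirectional curve fitting against DMSO baseline.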

Experiment [15] in a line: APR_HepG2_NuclearSize_72hr: Apredica 72-hour HepG2 Assay for Nuclear Size (AID 2282925). The settings on record: high-content imaging, actives raise or lower the signal. The gist of the method:
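Nuclear size was read by high-content imaging of Hoechst 33342 stain after formaldehyde fixation. Compounds ran 72 h on HepG2 at 0.39 to 200 uM, with final DMSO 0.5% v/v. Curves fitted both directions relative to DMSO control.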

Experiment [16] in a line: APR_HepG2_MitoMass_72hr: Apredica 72-hour HepG2 Assay for Mitochondrial Mass (AID 2282924).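 Further: MitoTracker Red CMXRos stain intensity per cell imaged as mitochondrial mass.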 The settings on record: high-content imaging, actives raise or lower the signal. The method, boiled down: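 Readout is imaged MitoTracker Red (250 nM, 30 min, pre-fixation) signal, fitted bidirectionally against DMSO baseline. Human HepG2 liver cells received compound 0.39–200 uM in duplicate for 72 hr, final DMSO 0.5%.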

As to `CCOc1ccc(C(C)(C)COCc2cccc(Oc3ccccc3)c2)cc1`, the compound was called inactive in experiment [1], in experiment [2], in experiment [3], in experiment [4], in experiment [5] and in [6]. Besides, the call in experiment [7], in [9], in experiment [11], in experiment [12], in experiment [13] and in experiment [14] was inactive. Moreover, the compound was classed as inactive in [15]. For the same compound, the values for the AC50 in experiment [8] and in [10] were 68.3 µM (active) and 66.6 µM (active), respectively.
Consider `ClC(Cl)(Cl)c1ccccc1`, for which the call in experiment [1], in experiment [2], in experiment [3], in experiment [4], in experiment [5] and in experiment [6] was inactive. Also, the result in experiment [7], in experiment [8], in experiment [9], in [10], in experiment [11] and in experiment [12] was inactive. Further, the compound was classed as inactive in experiment [13], in experiment [14] and in [15].
On to `O=P(Oc1ccccc1)(Oc1ccccc1)Oc1ccccc1`, for which the call in [1], in experiment [3], in experiment [5], in experiment [6], in [12] and in [13] was inactive. Further, the result in experiment [15] was inactive. In addition, the AC50 is 83.5 µM (active) in experiment [2]; 63.2 µM (active) in experiment [4]; 67.6 µM (active) in [7]; 63.2 µM (active) in experiment [8]; 66.4 µM (active) in experiment [9]; 62 µM (active) in experiment [10]. Besides, the figures for the AC50 in experiment [11] and in experiment [14] were 70.9 µM (active) and 68.3 µM (active), respectively.
With `CCC1(c2ccccc2)C(=O)N=C(O)NC1=O` (stereo not drawn), the outcome in experiment [1], in experiment [2], in experiment [3], in experiment [4], in experiment [5] and in experiment [6] was inactive. Besides, the compound was called inactive in experiment [7], in experiment [8], in experiment [9], in experiment [10], in experiment [11] and in [12]. Further, the compound was classed as inactive in experiment [13], in experiment [14] and in experiment [15].
Regarding `CCOP(=S)(OCC)SCSCC`, the AC50 in experiment [1] is 19.7 µM (active); in [2], 114 µM (active); in [11], 107 µM (active). Moreover, the compound was classed as inactive in experiment [3], in experiment [4], in experiment [5], in experiment [6], in experiment [8] and in experiment [9]. Besides, the call in experiment [10], in [12], in experiment [13], in experiment [16] and in experiment [15] was inactive.
For the compound `CC(Cc1ccc(OCC(=O)O)cc1)NCC(O)c1csc(C(F)(F)F)n1` (stereo not drawn), the compound was called inactive in experiment [1], in experiment [2], in [3], in [4], in [5] and in [6]. The call in experiment [7], in [8], in experiment [9], in [10], in [11] and in experiment [12] was inactive. Further, the call in experiment [13], in experiment [14] and in experiment [15] was inactive.
For `O=[N+]([O-])c1ccc(Cl)c(Cl)c1`, the compound was called inactive in [1], in experiment [2], in [3], in experiment [4], in experiment [5] and in experiment [6]. Moreover, the outcome in experiment [8], in experiment [9], in experiment [10], in experiment [11], in experiment [12] and in experiment [13] was inactive. Also, the outcome in experiment [15] was inactive.
For `CCOS(=O)(=O)OCC`, the compound was classed as inactive in experiment [1], in experiment [2], in [3], in [4], in [5] and in experiment [6]. The result in experiment [7], in [8], in [9], in [10], in [11] and in [12] was inactive. For the same compound, the call in [13], in [14] and in experiment [15] was inactive.
On to `COCCOCCO`, for which the outcome in experiment [1], in experiment [2], in experiment [3], in experiment [4], in [5] and in experiment [6] was inactive. In addition, the compound was classed as inactive in experiment [8], in experiment [9], in experiment [10], in experiment [11], in experiment [12] and in [13]. The call in [15] was inactive.
Regarding `Cc1cccc(N)c1`, the outcome in experiment [1], in experiment [2], in [3], in experiment [4], in experiment [5] and in [6] was inactive. Moreover, the call in [7], in experiment [8], in experiment [9], in [10], in experiment [11] and in experiment [12] was inactive. Also, the outcome in [13], in [14] and in experiment [15] was inactive.
With `Cc1ccc([N+](=O)[O-])cc1C`, the result in experiment [1], in experiment [2], in experiment [3], in experiment [4], in experiment [5] and in experiment [6] was inactive. For the same compound, the call in experiment [8], in experiment [9], in [10], in experiment [11], in experiment [12] and in [13] was inactive. In [15], the compound was called inactive.
